The values below come from PubChem BioAssay (EPA / NIEHS).

Activity calls are given as the source filed them. How the source made its calls: active means hit-call score of the fitted dose curve at least 0.9, where 1 is the maximum; inactive means score below 0.9.

The nature of test [1]: BSK_KF3CT_SRB: Viability Assessment in the BioMAP Diversity Plus: KF3CT Assay (AID 2283069).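 Further: total protein by sulforhodamine B staining as a cytotoxicity measure; read 24 h after compound addition.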 Conditions: primary human keratinocytes with fibroblasts. The method in brief: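 Human primary keratinocyte plus foreskin fibroblast co-culture exposed to chemicals for 24 h. Total protein measured by 0.1% sulforhodamine B staining after 10% TCA fixation, read at 560 nm; bidirectional fitting versus DMSO baseline.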

Read-out in test [2]: Interleukin-1 alpha (IL1a), IL1A (gene 3552)
Briefly: BSK_KF3CT_IL1a: BioMAP Diversity Plus: KF3CT Assay for Interleukin-1 alpha (IL1a) Biomarker Activity (AID 2283070). Conditions: primary human keratinocytes with fibroblasts; actives raise or lower the signal. The method in brief: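 Human keratinocyte plus foreskin fibroblast primary co-culture, sampled 24 h after chemical dosing. IL-1a measured by ELISA; responses fitted bidirectionally against DMSO baseline (negative control), so gain or loss of signal both count.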

Read-out in test [3]: TIMP metallopeptidase inhibitor 2 (TIMP2), TIMP2 (gene 7077)
Briefly: BSK_KF3CT_TIMP2: BioMAP Diversity Plus: KF3CT Assay for TIMP metallopeptidase inhibitor 2 (TIMP2) Biomarker Activity (AID 2283071). Conditions: primary human keratinocytes with fibroblasts; actives raise or lower the signal. The method in brief: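 Co-culture of human primary keratinocytes and foreskin fibroblasts, measured 24 h after chemical dosing. TIMP-2 quantified by ELISA and fitted in both directions relative to DMSO. Cytotoxicity checked in parallel cultures by SRB total-protein staining.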

Read-out in test [4]: Transforming growth factor beta 1 (TGFb1), TGFB1 (gene 7040)
Briefly: BSK_KF3CT_TGFb1: BioMAP Diversity Plus: KF3CT Assay for Transforming growth factor beta 1 (TGFb1) Biomarker Activity (AID 2283072). Conditions: primary human keratinocytes with fibroblasts; actives raise or lower the signal. The method in brief: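 Human keratinocyte/foreskin fibroblast co-culture; TGF-b1 measured by ELISA 24 h after dosing, fitted bidirectionally versus DMSO. Cytotoxicity checked in parallel cultures by total protein (SRB staining, 560 nm).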

Read-out in test [5]: C-C motif chemokine 2 (Homo sapiens) (UniProt P13500)
Briefly: BSK_KF3CT_MCP1: BioMAP Diversity Plus: KF3CT Assay for Monocyte Chemoattractant Protein 1 (MCP1/CCL2) Biomarker Activity (AID 2283073). Conditions: primary human keratinocytes with fibroblasts; actives raise or lower the signal. The method in brief: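 Biomarker MCP-1 is measured by ELISA in primary human keratinocytes co-cultured with foreskin fibroblasts, 24 h after chemical treatment; DMSO serves as the negative control and activity baseline.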

Read-out in test [6]: Matrix Metallopeptidase 9 (MMP9), MMP9 (gene 4318)
Briefly: BSK_KF3CT_MMP9: BioMAP Diversity Plus: KF3CT Assay for Matrix Metallopeptidase 9 (MMP9) Biomarker Activity (AID 2283074).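 On AC50: MMP9 protein level quantified by ELISA in the co-culture.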 Conditions: primary human keratinocytes with fibroblasts; actives raise or lower the signal. The method in brief:
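Keratinocyte plus foreskin fibroblast human primary skin co-culture was dosed with chemical and MMP-9 was quantified by ELISA 24 h later. Bidirectional curve fitting used DMSO as negative control and activity baseline.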

Read-out in test [7]: urokinase plasminogen activator (uPA), PLAU (gene 5328)
Briefly: BSK_KF3CT_uPA: BioMAP Diversity Plus: KF3CT Assay for urokinase plasminogen activator (uPA) Biomarker Activity (AID 2283075). The conditions noted are these: primary human keratinocytes with fibroblasts; actives raise or lower the signal. The method in brief:
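Human keratinocyte plus foreskin fibroblast primary co-culture exposed to chemical for 24 h. uPA levels were quantified by ELISA, and activity was fitted bidirectionally against a DMSO negative-control baseline.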

Read-out in the next test: CD40, CD40 (gene 958)
Briefly: BSK_LPS_CD40: BioMAP Diversity Plus: LPS Assay for CD40 Biomarker Activity (AID 2283076). The conditions noted are these: primary human HUVEC with PBMC; actives raise or lower the signal. The method in brief:
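Using a multiplexed primary human co-culture (umbilical vein endothelium plus PBMC), CD40 was read by ELISA 24 h after dosing, with cytotoxicity tracked by sulforhodamine B staining of parallel cultures and activity fitted bidirectionally versus DMSO.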

Read-out in test [8]: E-selectin (Homo sapiens) (UniProt P16581)
Briefly: BSK_LPS_Eselectin: BioMAP Diversity Plus: LPS Assay for Eselectin Biomarker Activity (AID 2283077). The conditions noted are these: primary human HUVEC with PBMC; actives raise or lower the signal. The method in brief: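 Dose chemical onto LPS-driven HUVEC/PBMC co-culture; after 24 h, run ELISA for E-selectin; fit up- and down-going responses relative to DMSO control.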

Read-out in test [9]: Interleukin-8 (IL8), CXCL8 (gene 3576)
Briefly: BSK_LPS_IL8: BioMAP Diversity Plus: LPS Assay for Interleukin-8 (IL8) Biomarker Activity (AID 2283078). Conditions: primary human HUVEC with PBMC; actives raise or lower the signal. The method in brief: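 In this LPS system, chemical-treated human umbilical vein endothelium/PBMC co-cultures were harvested at 24 h for IL-8 ELISA.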

Sequence of E-selectin (Homo sapiens) (P16581 whole entry, looked up): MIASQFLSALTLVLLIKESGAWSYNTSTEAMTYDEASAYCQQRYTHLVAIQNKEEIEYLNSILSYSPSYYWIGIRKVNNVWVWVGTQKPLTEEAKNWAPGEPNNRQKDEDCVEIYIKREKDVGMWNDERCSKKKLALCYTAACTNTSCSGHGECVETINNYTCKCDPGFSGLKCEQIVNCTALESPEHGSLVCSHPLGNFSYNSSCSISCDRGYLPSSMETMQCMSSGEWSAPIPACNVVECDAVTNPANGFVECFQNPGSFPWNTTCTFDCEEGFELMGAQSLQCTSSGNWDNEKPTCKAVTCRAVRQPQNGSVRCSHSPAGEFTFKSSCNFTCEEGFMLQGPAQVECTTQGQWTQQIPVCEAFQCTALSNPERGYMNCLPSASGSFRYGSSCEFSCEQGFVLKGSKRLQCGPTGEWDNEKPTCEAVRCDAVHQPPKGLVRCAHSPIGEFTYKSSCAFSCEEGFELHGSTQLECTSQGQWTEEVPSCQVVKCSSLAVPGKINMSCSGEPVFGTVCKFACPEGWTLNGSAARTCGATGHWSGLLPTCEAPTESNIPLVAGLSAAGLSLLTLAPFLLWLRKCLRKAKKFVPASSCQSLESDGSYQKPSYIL

Take `N#CN=C1SCCN1Cc1ccc(Cl)nc1`: the outcome in test [1], in test [2], in [3], in test [4], in test [5] and in test [6] was inactive. For the same compound, the outcome is “inactive” in test [7]; “inactive” with CD40, CD40 (gene 958); “inactive” in [8]; “inactive” in [9].

One may read the AC50 as the midpoint of the concentration-response curve, whichever way the signal moves. For `COC(=O)N(C(=O)N1CO[C@@]2(C(=O)OC)Cc3cc(Cl)ccc3C2=N1)c1ccc(OC(F)(F)F)cc1`, the result in test [1], in test [2], in [3], in test [4], in test [5] and in test [7] was inactive. Further, the outcome in test [8] was inactive. Further, the concentration at half-maximal activity (AC50) was 3.16 µM (active) in test [6]; 12.4 µM (active) in the test with CD40, CD40 (gene 958); 5.43 µM (active) in [9].

In the case of `COP(=S)(OC)SCn1nnc2ccccc2c1=O`, the result in test [1], in test [2], in test [3], in test [5], in test [6] and in test [7] was inactive. For the same compound, the outcome with CD40, CD40 (gene 958) is “inactive”; in [8] it was “inactive”; in test [9], “inactive”.

Consider `Cc1cc(C)nc(Nc2ccccc2)n1`, for which the result in [1], in [2], in [3], in [5], in [6] and in test [7] was inactive. Moreover, the outcome with CD40, CD40 (gene 958) is “inactive”; in test [8] it was “inactive”. For the same compound, the AC50 in test [9] was 26.8 µM (active).

In the case of `COc1cc(Cl)c(OC)cc1Cl`, the result in [1], in [2], in [3], in test [5], in test [6] and in [7] was inactive. The outcome is “inactive” with CD40, CD40 (gene 958); “inactive” in test [8]; “inactive” in [9].

As to `Cc1ccc(N=CN(C)C=Nc2ccc(C)cc2C)c(C)c1`, the AC50 was 28.6 µM (active) in [1]; 26.2 µM (active) in [3]; 31.3 µM (active) in test [6]; 26.9 µM (active) in test [7]; 29.5 µM (active) with CD40, CD40 (gene 958); 31.1 µM (active) in test [8]. Further, in test [9], the AC50 is 33.6 µM (active). Further, the outcome in test [2] and in test [5] was inactive.

In the case of `CCN(CC)c1nc(C)cc(OP(=S)(OC)OC)n1`, the result in test [1], in [2], in [3], in test [5], in [6] and in [7] was inactive. For the same compound, the outcome in test [8] and in [9] was inactive. The AC50 with CD40, CD40 (gene 958) was 19.5 µM (active).

For `CCOP(=O)(OCC)Oc1nc(Cl)c(Cl)cc1Cl`, the AC50 was 8.75 µM (active) in test [1]; 32.9 µM (active) in test [3]; 21.5 µM (active) in test [5]; 8.58 µM (active) in test [6]; 9.55 µM (active) in test [7]; 19.5 µM (active) in the test with CD40, CD40 (gene 958). For the same compound, the outcome in [2], in [8] and in test [9] was inactive.

Consider `CCOc1nc(C(Cl)(Cl)Cl)ns1`, for which the outcome in [1] was “inactive”; in [2], “inactive”; in [3], “inactive”; in [6] it was “inactive”; in [7], “inactive”; in the test with CD40, CD40 (gene 958), “inactive”. Also, the result in test [8] and in [9] was inactive.

Regarding `CNC(=O)N(C)c1nnc(C(C)(C)C)s1`, the outcome in test [1], in test [2], in test [3], in [5], in test [6] and in [7] was inactive. The outcome with CD40, CD40 (gene 958) is “inactive”; in test [8] it was “inactive”; in test [9] it was “inactive”.

On to `CS(=O)(=O)c1ccc(C(=O)C2C(=O)CCCC2=O)c([N+](=O)[O-])c1`, for which the outcome in [1], in [2], in test [3], in test [5], in test [6] and in test [7] was inactive. Moreover, the outcome in the test with CD40, CD40 (gene 958) is “inactive”; in test [8], “inactive”; in test [9], “inactive”.

For `CCOC(=O)C(C)OC(=O)c1cc(Oc2ccc(C(F)(F)F)cc2Cl)ccc1[N+](=O)[O-]` (configuration not stated), the outcome in [1] is “inactive”; in test [2], “inactive”; in test [3], “inactive”; in test [5] it was “inactive”; in [7], “inactive”; in the test with CD40, CD40 (gene 958), “inactive”. The outcome in [8] and in test [9] was inactive. Moreover, the AC50 in test [6] is 5.83 µM (active).

Regarding `CC(C)(C)C(=O)C(Oc1ccc(Cl)cc1)n1cncn1` (configuration not stated), the result in test [1], in test [2], in test [3], in test [5], in [6] and in [7] was inactive. Also, the outcome was “inactive” in the test with CD40, CD40 (gene 958); “inactive” in test [8]; “inactive” in test [9].

`N#Cc1c(Cl)cccc1Cl`: the result in test [1], in test [2], in test [3], in [5], in test [6] and in test [7] was inactive. The outcome is “inactive” with CD40, CD40 (gene 958) and “inactive” in test [9]. The AC50 in test [8] is 0.0841 µM (active).

As to `CC(C)N1C(=O)N(c2ccccc2)CSC1=NC(C)(C)C`, the half-maximal activity concentration (AC50) was 30.8 µM (active) in [1]; 26.3 µM (active) in [2]; 31.6 µM (active) in test [6]; 28.2 µM (active) with CD40, CD40 (gene 958); 30.6 µM (active) in [8]; 17.1 µM (active) in [9]. Further, the result in test [3], in test [5] and in [7] was inactive.

Consider `CCOc1cc(C(C)(C)C)ccc1C1COC(c2c(F)cccc2F)=N1` (configuration not stated), for which the AC50 is 8.44 µM (active) in test [1]; 11.2 µM (active) in [2]; 15.1 µM (active) in test [3]; 20 µM (active) in [5]; 14.8 µM (active) in [6]; 27.1 µM (active) in [7]. Moreover, the AC50 with CD40, CD40 (gene 958) is 29.2 µM (active); in test [8], 33.2 µM (active); in test [9], 26 µM (active).

For `C=CCOC(=O)C(C)(C)OC(=O)c1cc(-n2c(=O)cc(C(F)(F)F)n(C)c2=O)ccc1Cl`, the outcome in test [1], in [2], in test [6], in [7], in test [8] and in test [9] was inactive. Also, the AC50 in test [3] is 27.9 µM (active); in [5], 1.89 µM (active); in the test with CD40, CD40 (gene 958), 6.73 µM (active).

In the case of `CCCCOCN(C(=O)CCl)c1c(CC)cccc1CC`, the concentration at half-maximal activity (AC50) was 35.6 µM (active) in test [1]; 35.3 µM (active) in test [2]; 31.6 µM (active) in test [3]; 39.1 µM (active) in test [5]; 25.7 µM (active) in [6]; 31.3 µM (active) in test [7]. Also, the concentration at half-maximal activity (AC50) with CD40, CD40 (gene 958) was 22.5 µM (active); in [8], 31.3 µM (active); in [9], 28 µM (active).

In the case of `COP(=S)(OC)Oc1ccc([N+](=O)[O-])c(C)c1`, the outcome is “inactive” in test [1]; “inactive” in test [2]; “inactive” in test [3]; “inactive” in test [5]; “inactive” in test [7]; “inactive” with CD40, CD40 (gene 958). Besides, the result in test [8] and in test [9] was inactive. Moreover, the AC50 in test [6] was 15.1 µM (active).
